HTR5A inv ctr = counter-screen for OPRM1-OPRD1 inverse agonists: human HTR5A inverse agonism; inhibition, % at 9.3 µM; HTR5A cell line, luminescence; hit rate 0.083% among 340,000; AID 504634; in the data active = inhibition mostly above about 23%, no sharp cut-off; inactive = mostly below about 18%;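 also: 0% = cells with DMSO and 100% = no-cell wells with DMSO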
MsrA inh = bovine MsrA inhibition; purified bovine MsrA, absorbance read-out; inhibition, % at 15.5 µM; hit rate 0.75% among 360,000; AID 651718;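 also: 0% = vehicle wells with enzyme and 100% = reference inhibitor wells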
bovine MsrA act = bovine methionine sulfoxide reductase A activation; purified bovine MsrA, absorbance read-out; activation, % at 10.6 µM; AID 602163; hit rate 0.3% among 360,000; in the data active = activation above about 7.5%;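 also: 0% = vehicle and 100% = reference activator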
OPRM1-OPRD1 ag = agonists of human mu-delta opioid receptor heterodimerization. activation, % at 9.3 µM. cells, OPRM1-OPRD1 heterodimerization, luminescence. hit rate 0.3% among 340,000; in the data active = activation above about 18%;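 also: 0% = vehicle-treated cells and 100% = reference agonist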
Target sequence (P35372 whole entry, looked up): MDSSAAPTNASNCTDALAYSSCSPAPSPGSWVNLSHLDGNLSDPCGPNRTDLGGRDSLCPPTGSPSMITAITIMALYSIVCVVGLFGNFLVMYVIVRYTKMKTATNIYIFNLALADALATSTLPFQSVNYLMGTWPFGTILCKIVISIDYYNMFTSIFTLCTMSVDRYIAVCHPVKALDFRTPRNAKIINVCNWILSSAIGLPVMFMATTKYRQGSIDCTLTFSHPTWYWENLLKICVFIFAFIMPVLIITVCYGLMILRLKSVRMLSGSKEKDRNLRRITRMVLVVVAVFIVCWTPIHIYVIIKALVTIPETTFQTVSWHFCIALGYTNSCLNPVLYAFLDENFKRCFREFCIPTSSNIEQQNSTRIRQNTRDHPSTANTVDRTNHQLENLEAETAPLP
Target sequence (P41143 whole entry, looked up): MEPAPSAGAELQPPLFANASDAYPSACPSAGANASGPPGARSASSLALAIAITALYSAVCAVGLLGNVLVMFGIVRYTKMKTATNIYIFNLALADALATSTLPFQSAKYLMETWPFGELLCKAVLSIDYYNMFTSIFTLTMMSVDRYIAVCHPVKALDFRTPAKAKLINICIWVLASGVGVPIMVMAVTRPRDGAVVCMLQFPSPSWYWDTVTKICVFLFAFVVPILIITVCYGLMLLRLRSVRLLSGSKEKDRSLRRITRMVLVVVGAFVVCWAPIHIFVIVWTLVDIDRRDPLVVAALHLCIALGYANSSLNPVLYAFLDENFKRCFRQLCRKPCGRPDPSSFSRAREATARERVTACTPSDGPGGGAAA
OPRM1-OPRD1 inv = inverse agonists of human mu-delta opioid receptor heterodimerization; P35372+P41143; cell-based MOR-DOR heterodimer luminescence, inverse agonism; inhibition, % at 9.3 µM; hit rate 0.21% among 340,000; AID 504357; in the data active = inhibition above about 22%, passing the limit was not always enough;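 also: 0% = cells with DMSO and 100% = wells without cells with DMSO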
HTR5A ag ctr = activates human HTR5A in OPRM1-OPRD1 agonist counter-screen | HTR5A agonist assay, luminescence, cell-based | activation, % at 9.3 µM | hit rate 0.61% among 340,000 | AID 504692; in the data active = activation mostly above about 9.5%, no sharp cut-off; inactive = mostly below about 7.6%;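 also: 0% = cells with vehicle only and 100% = reference agonist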
MsrA inh confirm = confirmation of bovine MsrA inhibitors; shares compounds with MsrA inh; purified bovine MsrA, absorbance read-out; inhibition, % at 15.5 µM; hit rate 41% among 2,300; AID 651822;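 also: coupled to thioredoxin reductase with NADPH and selenocystamine and DMSO as substrate; 0% = vehicle only and 100% = full effect of reference inhibitor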
* = called active by the depositor; . = not tested or not shown. A selection: hits, their analogues and other compounds. The true share with any hit is near 1.9%. Rule as the data show it, unless noted: active = inhibition above about 4.5%; inactive = the rest.

SMILES	HTR5A inv ctr	MsrA inh	bovine MsrA act	OPRM1-OPRD1 ag	OPRM1-OPRD1 inv	HTR5A ag ctr	MsrA inh confirm
COC(=O)[C@]12C[C@H](CC(=O)NCCc3ccccc3OC)C(=O)N(Cc3ccc4c(c3)OCO4)C1=C[C@H](C(C)(C)C)O[C@@H]2C	.	0.6	.	.	.	.	.
Cc1cccc(N=Nc2c(C)nn(-c3ccccc3)c2N)c1C	-7.9	1.5	-0.4	0.1	-0.7	1.6	.
C/C(=N\Nc1ccc(C(=O)O)cc1)c1ccc(-n2ccnc2)cc1	19.9	6.5*	-2.9	-2.1	11.1	2.3	4.5*
CC1(NC(=O)CCc2ccccc2)CCN(CCCc2ccccc2)C1=O (stereo not given)	-5.4	-0.5	-1.5	-0.6	3.3	5.2	.
O=Cc1ccc2oc3nc4n(c(=O)c3c(=O)c2c1)CCCS4	28.5	6.6*	-3.4	-2.3	11.9	3.5	4.5
COC(=O)C1=C(C)N(C)C(=NCC2CC2)NC1c1ccc(Cl)cc1 (stereo not given)	.	-0.5	.	.	.	.	.
COc1ccc2cc3cc(C(=O)NCc4ccccn4)oc3nc2c1	-47.3	8.0*	-4.9	0.6	-3.2	1.9	5.6*
COc1cc(/C=N/Nc2ccc(C(=O)O)cc2)ccc1O	1.5	7.1*	-6.2	-2.1	9.7	-5.6	5.1*
CN1CCCCC(NC(=O)CSc2ccccc2)C1=O (stereo not given)	.	0.4	.	.	.	.	.
Cc1ccc(C2=NS(=O)(=O)N(C)C(C(=O)NCc3cccs3)=C2)cc1	3.4	3.5	-3.0	-1.6	9.1	3.0	.
Cc1ccc(C2=NS(=O)(=O)N(C)C(C(=O)N3CCCCC3)=C2)cc1	-2.5	5.0*	-3.4	0.5	-3.1	0.8	3.0
CC(=O)Nc1ccc(/C=N/NC(=S)NC(C)C)cc1	12.2	8.9*	-0.8	-1.0	4.8	-4.9	3.8
COc1cc(/C=N/Nc2ccc(S(N)(=O)=O)cc2)cc(OC)c1OC	-4.8	5.6*	-1.8	0.2	-1.0	1.7	6.3*
CCCOc1c(OC)cccc1C1CC(=O)Nc2cc3c(cc21)OCO3 (stereo not given)	-12.1	5.1*	-3.7	-1.1	4.9	6.5	4.7*
COc1ccc(C2=NS(=O)(=O)N(C)C(C(=O)N3CCN(C)CC3)=C2)cc1	-17.8	5.9*	-3.6	-2.4	13.2	4.6	2.8
CC(C)n1cc(/C=N/Nc2ccc(C(=O)O)cc2)c2ccccc21	1.6	5.5*	-2.1	0.7	-3.3	-0.5	4.2
C=CCN1C(=O)c2[nH]nc(-c3ccccc3)c2C1c1ccc(C)cc1 (stereo not given)	.	1.7	.	.	.	.	.
Cc1ccc(S(=O)(=O)NN=C2CCN(Cc3ccccc3)CC2)cc1	7.5	0.8	-2.0	-0.4	2.1	5.5	.
O=C(NCc1ccco1)c1cc2cc3ccc(Cl)cc3nc2o1	6.6	-0.2	-3.3	4.9	-27.8	1.4	.
COc1cc(/C=N/NC(N)=O)ccc1OCC(=O)Nc1ccc(C)c(C)c1	2.8	-0.3	-11.9	-1.3	7.1	1.9	.
COc1ccc(/C=N/Nc2ccc(C(=O)O)cc2)c(OC)c1OC	-6.5	5.8*	-6.1	-5.5	24.7	1.8	5.5*
CCCCc1n[nH]c2c1/C(=N/OCC)CC(C)(C)C2	.	19.3*	-2.0	.	.	.	12.9*
CN(CC(=O)Nc1ccc(N2CCOCC2)cc1)C(=O)Cc1ccccc1	14.4	5.3*	-2.3	-4.1	15.2	2.1	-0.3
Cc1ccc2nc(NC(=O)c3ccc(Br)o3)sc2c1	8.1	-0.3	-6.6	1.5	-8.1	-2.9	.
O=C(CC1CCCC1)N[C@H](C(=O)N1CCC[C@H]1C(=O)NCCc1ccccc1Cl)c1ccccc1	.	1.0	.	.	.	.	.
SMILES	HTR5A inv ctr	MsrA inh	bovine MsrA act	OPRM1-OPRD1 ag	OPRM1-OPRD1 inv	HTR5A ag ctr	MsrA inh confirm
COc1ccc(-c2cnnc(N/N=C/c3ccc(O)c(OC)c3)n2)cc1	0.2	6.4*	-13.6	0.3	-1.6	-0.1	6.6*
COc1cc(/C=N/Nc2nc(N3CCCC3)nc(N3CCCC3)n2)ccc1O	-26.4	5.2*	-13.2	-1.8	9.3	-0.7	2.1
O=C(O)c1cc(-c2ccccc2)nc2nc(N3CCCCC3)sc12	.	5.8*	.	.	.	.	2.1
O=C(O)CCCNC(=O)CC1S/C(=N/N=C/c2ccccc2O)NC1=O (stereo not given)	7.5	4.8*	-6.9	-1.5	7.5	-2.9	4.2
Cc1ccc(C(O)c2ncc(-c3cccc4ccccc34)[nH]2)cc1F (stereo not given)	.	-0.1	-0.3	.	.	.	.
CC1Cc2ccccc2N1C1=CC(=O)CCC1 (stereo not given)	23.2	5.5*	-3.6	-1.7	8.3	-1.5	5.4*
O=C1NC(=S)N/C1=C/C=C/c1ccccc1	7.2	4.7*	-4.5	-0.7	5.1	-2.6	3.3
COc1cc2c(c(OC)c1OC)[C@@]1(c3ccccc3)CCCC[C@H]1[C@@H]2NC(=O)C(F)(F)F	.	0.4	.	.	.	.	.
COC(=O)c1cc2c(c3c4ccccc4n(S(=O)(=O)c4cccc(C)c4)c13)C(=O)N(C)C2	.	0.2	.	.	.	.	.
CCCc1ccc2oc(C(=O)N3CCN(CCC(N)=O)CC3)c(C)c2c1	-2.9	-1.3	-3.0	-1.5	7.4	0.8	.
COc1ccc2c(c1)[C@@H](NC(=O)C(F)(F)F)[C@@H]1CCCC[C@]21c1ccccc1	.	0.7	.	.	.	.	.
C/C=C/C=C/C(=O)c1cc(C)c(OC(=O)CNC(=O)OC(C)(C)C)c(C)c1O	.	-0.4	.	.	.	.	.
COc1ccc(C=CC(=O)c2ccc(OC)c(OC)c2)cc1O	.	4.7*	-11.4	.	.	.	2.7
C[C@H]1CN(c2ccc(N3CCN(C(=O)OC(C)(C)C)C[C@@H]3C)cc2C#N)CCN1Cc1ccccc1	.	-0.3	.	.	.	.	.
COCC(=O)N1CCN(C(=O)C(=O)c2cccc(C(F)(F)F)c2)CC1	.	0.4	.	.	.	.	.
O=C(O)c1ccc(N/N=C/c2ccc3nccnc3c2)cc1	5.7	4.8*	-7.6	-4.6	23.3	-0.3	2.8
CC(C)CCCCCCCCc1cccc(O)c1C(=O)O	.	-1.3	.	.	.	.	.
Cc1cc(C(=O)c2ccccc2)cc(C)c1O	15.8	-0.9	-4.0	-2.8	13.5	-4.0	.
C[C@@H]1CN([C@H](C)CO)C(=O)c2ccccc2-c2ccccc2CO[C@@H]1CN(C)C(=O)Nc1ccccc1	.	-0.1	.	.	.	.	.
Cc1cccc(NC(=O)CNC(=O)[C@@H](Cc2ccccc2)NC(=O)[C@H]2O[C@@H](n3ccc(N)nc3=O)[C@H](O)[C@@H]2O)c1C	.	1.1	.	.	.	.	.
Cc1ccc(/C=N/NC(=O)C(=O)N/N=C/c2ccc(C)o2)o1	-6.6	2.2	-7.5	-1.4	7.0	3.6	.

High-throughput results as filed in PubChem.
